According to PubChem BioAssay (NCATS):
Where “and” joins values, the source holds several entries; their conditions need not be identical. Equal values may be shown once. Records with an inconclusive call do not appear. Entries that show only a call come without a potency. Calls of active or inactive are those of the source. Unless noted, calls come from the whole dose curve; as a rule, active = well fitted curve in the direction sought with a large enough effect; inconclusive = small, poorly fitted or top-dose-only effect, or another doubt; inactive = no such curve, though single readings can be large; an effect the other way counts as inactive or inconclusive.

Assays:
[1] = target: Alpha-galactosidase A (Homo sapiens) (UniProt P06280); experiment: Counterscreen for Glucocerebrosidase Inhibitors: qHTS Assay for Human alpha-Galactosidase at pH 4.5 (AID 992)
Method in brief: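 Fluorogenic 1536-well qHTS at pH 4.5 (citrate, Tween-20): 2 nM enzyme, 80 uM 4-MU-alpha-galactoside, 20 min room temperature, NaOH/glycine stop. Titration 0.7 nM to 77 uM, data normalized to no-enzyme and full-activity controls, Hill-fitted AC50.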

[2] = target: alpha-glucosidase (Oryza sativa, rice) (UniProt Q653V4); experiment: Counterscreen for Glucocerebrosidase Inhibitors: qHTS Assay for Rice alpha-Glucosidase at pH 5.0 (AID 997)
Method in brief: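 Endpoint fluorogenic assay at pH 5.0: compounds (0.7 nM to 77 uM) titrated against 4 nM rice enzyme and 400 uM 4-MU-alpha-glucoside for 20 min at room temperature; NaOH/glycine stop, read ex 365/em 440 nm, Hill-fitted AC50.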

[3] = target: Alpha-galactosidase (Coffea arabica) (UniProt Q42656); experiment: Counterscreen for Glucocerebrosidase Inhibitors: qHTS Assay for Coffee Bean alpha-Galactosidase at pH 5.9 (AID 998)
Method in brief: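 In 50 mM citric acid pH 5.9 with 0.005% Tween-20, coffee bean enzyme hydrolyses 80 uM 4-MU alpha-D-galactopyranoside over 20 min at RT. Activity is normalized to controls; AC50 comes from Hill-modelled concentration-response data.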

[4] = target: DNA repair nuclease/redox regulator APEX1 (Homo sapiens) (UniProt P27695); experiment: qHTS Validation Assay for Inhibitors of the Human Apurinic/apyrimidinic Endonuclease 1 (APE1) (AID 1705;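 note: TAMRA fluorescence gain over two minutes as APE1 cuts a quenched THF abasic duplex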)
Method in brief: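 Endonuclease activity of human APE1 is followed as dequenching when the enzyme incises a tetrahydrofuran abasic site in a short duplex labelled 5'-TAMRA/3'-BHQ-2 (50 nM final), after 15 min enzyme–compound preincubation at room temperature.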

[5] = qHTS Assay for Lipid Storage Modulators (AID 1519; calls by dose curve); conditions: Drosophila S3 cells, BODIPY lipid droplet/cell ratio, laser cytometry, cells loaded with oleic acid
Method in brief: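 Cells seeded at 5,000 per well were treated with compounds over a concentration series and loaded with oleic acid (400 uM, as added). Lipid droplet fluorescence (488 nm excitation, 500-530 nm channel) was read by laser-scanning cytometry and normalized to 20 uM Triacsin C.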

[6] = Counterscreen for APE1 Inhibitors: Fluorescent Dye Displacement Validation Assay (AID 1707)
Method in brief: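 Counterscreen flags promiscuous DNA binders: compounds displacing ThO from duplex DNA (abasic THF site, 50 nM) reduce 540 nm emission (480 nm excitation). ThO 250 nM final; Tris-HCl pH 7.5 with NaCl, MgCl2 and Tween-20.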

[7] = target: Endonuclease 4 (Escherichia coli (strain K12)) (UniProt P0A6C1); experiment: Counterscreen for APE1 Inhibitors: qHTS Validation Assay for Inhibitors of Endonuclease IV (AID 1708)
Method in brief: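 Enzyme (2 nM) + compound, 15 min RT; add 50 nM TAMRA/BHQ-2 THF-site dsDNA; kinetic read ex525/em598, 3 reads/60 s; activity = read 3 − read 1. Buffer Tris pH 7.5, 50 mM NaCl, 2 mM MgCl2, DTT, Tween-20.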

[8] = Validation of Assay for Modulators of Lamin A Splicing (AID 1459; active = well fitted curve in the direction sought with a large enough effect in the signal ratio; the % refers to the signal ratio;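 note: cells exposed to compound for two days before reading; ratio rise marks activators and ratio drop marks inhibitors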)
Method in brief: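 Splicing correction is reported by an EGFP-containing lamin A minigene in stably transfected S3 HeLa cells, while DsRed2 controls for viability and nonspecific signal. Cells are exposed to compounds for 48 hrs before the GFP over RFP ratio is taken.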

[9] = Cell Viability - LYMP2-007 (AID 979);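 note: cells exposed to compound for 24 h before reading; nearly all actives have a fitted effect of over 60% in size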
Method in brief: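 Cells are seeded at 2500 per well and rested 5 hr. Compounds are then added over a concentration series for 24 hr at 37 C. CellTiter-Glo is added for 30 min at room temperature before luminescence reading.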

[10] = Cell Viability - LYMP2-008 (AID 980);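 note: cells exposed to compound for 24 h at 37 °C; nearly all actives have a fitted effect of over 60% in size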
Method in brief: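 Cells seeded at 2500/well and rested 5 hr at 37 C; compounds added over a concentration range and incubated 24 hr at 37 C; CellTiter-Glo added, 30 min at room temperature; luminescence read and AC50 fitted with Hill model.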

[11] = Cell Viability - LYMP2-010 (AID 981);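 note: cells exposed to compound for 24 hours at 37 °C; nearly all actives have a fitted effect of over 55% in size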; note: potency is the fitted concentration of half-maximal effect
Method in brief: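 Steps: seed 2500 LYMP2-010 cells per well; incubate 5 hr at 37 C; add compound; incubate 24 hr at 37 C; add CellTiter-Glo, wait 30 min at room temperature; read luminescence. Concentration-response fitted to Hill equation for AC50.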

[12] = Cell Viability - LYMP2-012 (AID 982);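 note: cellular ATP by luciferase luminescence where a drop means cytotoxicity; cells exposed to compound for one day before reading; nearly all actives have a fitted effect of over 55% in size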; note: potency is the fitted concentration of half-maximal effect
[13] = Cell Viability - LYMP2-014 (AID 983);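 note: cells exposed to compound for 24 h at 37 °C; nearly all actives have a fitted effect of over 50% in size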
Method in brief: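 Cells are plated at 2500/well and left 5 hr at 37 C. Compounds are added across a concentration range and incubated 24 hr at 37 C in complete medium. CellTiter-Glo is added, and luminescence is read after 30 min at room temperature.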

[14] = Cell Viability - LYMP2-018 (AID 985);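 note: compound exposure lasted 24 hr at 37 °C; nearly all actives have a fitted effect of over 50% in size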; note: potency is the fitted concentration of half-maximal effect
Method in brief: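 Seed 2500 lymphoblastoid cells per well, incubate 5 hr at 37 C, add compound and incubate 24 hr at 37 C, add CellTiter-Glo, wait 30 min at room temperature, then read luminescence.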

[15] = Cell Viability - LYMP2-020 (AID 986);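 note: cells exposed to compound for 24 h at 37 °C; nearly all actives have a fitted effect of over 55% in size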; note: potency is the fitted concentration of half-maximal effect
Method in brief: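 Seed 2500 cells per well and incubate 5 hr at 37 C. Add compounds at a concentration series and incubate 24 hr at 37 C. Add CellTiter-Glo, wait 30 min at RT, read luminescence, and fit a Hill curve for AC50.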

[16] = Cell Viability - LYMP2-022 (AID 987); note: nearly all actives have a fitted effect of over 55% in size; note: potency is the fitted concentration of half-maximal effect
Method in brief: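 Cells were seeded at 2500 per well, rested 5 hr at 37 C, and treated with titrated compounds for 24 hr at 37 C. Cellular ATP was then quantified by luciferase luminescence, and AC50 values were derived from Hill-modelled concentration-response curves.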

[17] = Cell Viability - LYMP2-024 (AID 988); note: nearly all actives have a fitted effect of over 60% in size; note: potency is the fitted concentration of half-maximal effect
Method in brief: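 qHTS cytotoxicity, human lymphoblastoid line, complete medium; 24 h cpd treatment, 37 C; CellTiter-Glo ATP luminescence readout; tetraoctylammonium bromide positive control; AC50 via Hill fit.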

[18] = Cell Viability - LYMP2-026 (AID 989);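 note: cells exposed to compound for 24 h at 37 °C; nearly all actives have a fitted effect of over 50% in size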
Method in brief: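 Cells are seeded at 2500 per well and held 5 hr at 37 C. Compounds are added in concentration series for 24 hr, then CellTiter-Glo reagent is applied and luminescence read.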

[19] = Cell Viability - LYMP1-002 - Assay at 24 hr (AID 993)
Method in brief: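 Acute toxicity is measured as concentration-dependent loss of cellular ATP in a human lymphoblastoid line (Coriell LYMP1-002) after 24 h treatment in complete medium. ATP is quantified by luciferase luminescence and AC50 derived by Hill modelling.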

[20] = Cell Viability - LYMP1-002 - Assay at 40 hr (AID 994); note: nearly all actives have a fitted effect of over 60% in size
Method in brief: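 Cells are plated at 2500 per well and rested 5 hr at 37 C. Compounds are added and incubated 40 hr at 37 C. CellTiter-Glo reagent is added for 30 min at room temperature before luminescence is read.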

[21] = measured here: cell count channel max response
[22] = measured here: lipid channel max response

Sequence of Alpha-galactosidase (Coffea arabica) (Q42656 whole entry, looked up): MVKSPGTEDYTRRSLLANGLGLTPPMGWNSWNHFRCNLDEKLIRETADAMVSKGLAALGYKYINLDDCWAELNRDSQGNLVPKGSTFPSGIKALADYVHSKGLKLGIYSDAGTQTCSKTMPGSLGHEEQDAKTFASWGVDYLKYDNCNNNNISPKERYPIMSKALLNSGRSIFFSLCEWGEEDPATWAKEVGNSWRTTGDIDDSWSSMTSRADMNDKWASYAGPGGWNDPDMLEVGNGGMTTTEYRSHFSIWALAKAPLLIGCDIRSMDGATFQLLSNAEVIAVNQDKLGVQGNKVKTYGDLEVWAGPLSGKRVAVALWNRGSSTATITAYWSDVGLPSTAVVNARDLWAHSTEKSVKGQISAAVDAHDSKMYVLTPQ
Sequence of DNA repair nuclease/redox regulator APEX1 (Homo sapiens) (P27695 whole entry, looked up): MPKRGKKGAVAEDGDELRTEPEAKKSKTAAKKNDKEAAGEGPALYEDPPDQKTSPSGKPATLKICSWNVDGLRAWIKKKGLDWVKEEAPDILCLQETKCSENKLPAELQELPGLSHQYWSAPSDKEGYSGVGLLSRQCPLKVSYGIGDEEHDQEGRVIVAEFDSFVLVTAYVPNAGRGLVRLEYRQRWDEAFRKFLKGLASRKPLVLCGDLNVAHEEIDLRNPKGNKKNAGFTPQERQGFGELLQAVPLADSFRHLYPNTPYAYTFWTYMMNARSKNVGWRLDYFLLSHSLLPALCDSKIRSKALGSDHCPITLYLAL
Sequence of Alpha-galactosidase A (Homo sapiens) (P06280 whole entry, looked up): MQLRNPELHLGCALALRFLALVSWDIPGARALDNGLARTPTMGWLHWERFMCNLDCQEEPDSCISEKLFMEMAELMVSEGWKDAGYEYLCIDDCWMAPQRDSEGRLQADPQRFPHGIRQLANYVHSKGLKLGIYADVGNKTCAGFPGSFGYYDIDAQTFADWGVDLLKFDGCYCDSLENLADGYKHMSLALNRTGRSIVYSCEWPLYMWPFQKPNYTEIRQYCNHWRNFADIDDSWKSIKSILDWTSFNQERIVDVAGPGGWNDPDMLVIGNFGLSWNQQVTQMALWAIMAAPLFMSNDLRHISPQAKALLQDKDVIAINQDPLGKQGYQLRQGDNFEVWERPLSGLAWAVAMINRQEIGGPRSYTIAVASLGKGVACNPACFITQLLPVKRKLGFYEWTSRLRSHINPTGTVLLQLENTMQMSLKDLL

**Q.** What does the source list for `COc1ccc2c(c1)/C(=C/c1cnc[nH]1)C(=O)N2`?
**A.** outcome [1]: inactive; outcome [2]: inactive; outcome [3]: inactive; Potency [4]: inactive

**Q.** Which activity change, negative = inhibition ([5]; at 57.5 µM (top of the series)) does the source give for `CC(N)Cc1ccc(O)cc1` (stereo not given) here?
**A.** 1.02% (inactive)

**Q.** And the max response [5, 21]?
**A.** 11.5%

**Q.** What about the max response [5, 22] of the same molecule?
**A.** 13.9%

**Q.** What does the source list for `C=CCC1(C(C)CCC)C(=O)N=C(S)NC1=O` (stereo not given)?
**A.** activity change, negative = inhibition ([5]; at 57.5 µM (top of the series)): 5.57% (inactive); max response [5, 21]: 14.6%; max response [5, 22]: 20.4%

**Q.** Which results are given for `[N-]=[N+]=CC(=O)OCC(N)C(=O)O` (stereo not given)?
**A.** activity change, negative = inhibition ([5]; at 57.5 µM (top of the series)): 10.5% (inactive); max response [5, 21]: 14.1%; max response [5, 22]: 29.9%

**Q.** For `C[N+]1(C)CCC(OC(=O)C(c2ccccc2)c2ccccc2)CC1`, which outcome [3] is on record?
**A.** inactive

**Q.** And the activity change, negative = inhibition ([5]; at 57.5 µM (top of the series))?
**A.** -1.55% (inactive) and -0.573% (inactive)

**Q.** And the max response [5, 21]?
**A.** 3.78% and -17.3%

**Q.** And the max response [5, 22]?
**A.** 1.6% and -18%

**Q.** And the Potency [6]?
**A.** inactive

**Q.** And the Potency [7]?
**A.** inactive

**Q.** Which activity change, negative = inhibition ([5]; at 57.5 µM (top of the series)) does the source give for `CCCC(C)C1(CC)C(=O)NC(=O)NC1=O` (stereo not given) here?
**A.** 5.49% (inactive)

**Q.** And the max response [5, 21]?
**A.** -11.5%

**Q.** And the max response [5, 22]?
**A.** -3.32%

**Q.** With `COc1ccc(OC)c(C(O)C(C)N)c1` (stereo not given) as the molecule, how does the activity change, negative = inhibition ([5]; at 57.5 µM (top of the series)) read?
**A.** 12.3% (inactive) and -2.22% (inactive)

**Q.** And the max response [5, 21]?
**A.** 8.8% and 28.9%

**Q.** And the max response [5, 22]?
**A.** 25.1% and 26.8%

**Q.** What about the Potency [6] of the same molecule?
**A.** inactive

**Q.** What about the Potency [7] of the same molecule?
**A.** inactive

**Q.** With `CCN(CCCl)Cc1ccccc1Br` as the molecule, how does the outcome [1] read?
**A.** inactive

**Q.** And the outcome [2]?
**A.** inactive

**Q.** And the outcome [3]?
**A.** inactive

**Q.** What about the activity change, negative = inhibition ([5]; at 57.5 µM (top of the series)) of the same molecule?
**A.** -2.24% (inactive)

**Q.** And the max response [5, 21]?
**A.** 32.6%

**Q.** What about the max response [5, 22] of the same molecule?
**A.** 31.1%

**Q.** And the Potency [6]?
**A.** inactive

**Q.** With `NC(=O)c1cc(N2CC2)c([N+](=O)[O-])cc1[N+](=O)[O-]` as the molecule, how does the outcome [1] read?
**A.** inactive

**Q.** What about the outcome [2] of the same molecule?
**A.** inactive

**Q.** And the outcome [3]?
**A.** inactive

**Q.** And the outcome [8]?
**A.** inactive

**Q.** And the Potency [6]?
**A.** inactive

**Q.** What about the Potency [7] of the same molecule?
**A.** inactive

**Q.** Which results are given for `O=C1CCO1`?
**A.** Potency [9]: inactive; Potency [10]: inactive; Potency [11]: inactive; Potency [12]: inactive; Potency [13]: inactive; Potency [14]: inactive; Potency [15]: inactive; Potency [16]: inactive; Potency [17]: inactive; Potency [18]: inactive; Potency [19]: inactive; Potency [20]: inactive; activity change, negative = inhibition ([5]; at 57.5 µM (top of the series)): 5.6% (inactive); max response [5, 21]: 8.02%; max response [5, 22]: 16.6%

**Q.** Which results are given for `CC(C)(C)c1cc(C=C(C#N)C#N)cc(C(C)(C)C)c1O`?
**A.** outcome [1]: inactive; outcome [2]: inactive; outcome [3]: inactive; Potency [4]: inactive; Potency [6]: inactive; Potency [7]: inactive

**Q.** What does the source list for `ClC1C(Cl)C(Cl)C(Cl)C(Cl)C1Cl` (stereo not given)?
**A.** activity change, negative = inhibition ([5]; at 57.5 µM (top of the series)): 9.37% (inactive); max response [5, 21]: 11.2%; max response [5, 22]: 20.6%

**Q.** Which results are given for `NC(=O)CI`?
**A.** outcome [1]: inactive; outcome [2]: inactive; Potency [4]: inactive; Potency [6]: inactive; Potency [7]: inactive

**Q.** What does the source list for `CN1CCC(c2c[nH]c3ccc(O)cc23)CC1`?
**A.** outcome [1]: inactive; outcome [2]: inactive; outcome [3]: inactive; outcome [8]: inactive; Potency [6]: inactive

**Q.** For `CCC1(C)CC(=O)NC(=O)C1`, which activity change, negative = inhibition ([5]; at 25.7 µM (top of the series)) is on record?
**A.** -1.02% (inactive)

**Q.** What about the max response [5, 21] of the same molecule?
**A.** -7.91%

**Q.** What about the max response [5, 22] of the same molecule?
**A.** -9.15%

**Q.** What does the source list for `CC(N)c1cccc(Cl)c1Cl` (stereo not given)?
**A.** Potency [6]: inactive; Potency [7]: inactive

**Q.** For `CC(C)(C)c1cc(O)ccc1O`, which Potency [9] is on record?
**A.** inactive

**Q.** And the Potency [10]?
**A.** inactive

**Q.** And the Potency [11]?
**A.** 50.1 µM (active)

**Q.** What about the Potency [12] of the same molecule?
**A.** 50.1 µM (active)

**Q.** What about the Potency [14] of the same molecule?
**A.** 50.1 µM (active)

**Q.** What about the Potency [15] of the same molecule?
**A.** 50.1 µM (active)

**Q.** And the Potency [16]?
**A.** 50.1 µM (active) and 39.8 µM (active)

**Q.** What about the Potency [17] of the same molecule?
**A.** 31.6 µM (active)

**Q.** And the Potency [18]?
**A.** inactive

**Q.** What about the Potency [19] of the same molecule?
**A.** inactive

**Q.** What about the Potency [20] of the same molecule?
**A.** inactive
